Source: PubChem BioAssay (NCI)
About 83,000 compounds went through this panel and 20% of them were active in at least one assay; those are over-represented in the sample as a whole.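 Cell lines were cultured in 96-well plates, exposed to a single compound concentration, and assessed for percent growth 48 hours later.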 Activity calls are given as the source filed them. How the source made its calls: active means growth percent below 10; inactive means the rest.

Legend:
Assay in all cases: NCI-60 one-dose screen, 48 h (100 = growth as untreated, 0 = no growth, -100 = all killed)
Details in all cases: 10 µM unless noted
SK-MEL-2 melanoma = test system: SK-MEL-2 melanoma
EKVX NSCLC = test system: EKVX NSCLC
SN12C renal = test system: SN12C renal
UO-31 renal = test system: UO-31 renal
TK-10 renal = test system: TK-10 renal
ACHN renal = test system: ACHN renal
CAKI-1 renal = test system: CAKI-1 renal
A498 renal = test system: A498 renal
CCRF-CEM leukemia = test system: CCRF-CEM leukemia
MOLT-4 leukemia = test system: MOLT-4 leukemia

Measured: growth

Nc1nnc(-c2cncc(Br)c2)c(-c2c[nH]c3ccc(Br)cc23)n1
inactive: SK-MEL-2 melanoma 55.4% | EKVX NSCLC 65.7% | SN12C renal 57.6% | UO-31 renal 34.8% | TK-10 renal 97.7% | ACHN renal 56.5% | CAKI-1 renal 46% | A498 renal 92.7% | CCRF-CEM leukemia 44.1% | MOLT-4 leukemia 33%

COc1cc(/C=C/C(=O)c2cnn(-c3cc(=O)[nH]c4ccc(Br)cc34)c2C)cc(OC)c1OC
active: SK-MEL-2 melanoma -59.6% | EKVX NSCLC -57.8% | SN12C renal -7.58% | UO-31 renal -80.7% | TK-10 renal 1.77% | ACHN renal -34.9% | CAKI-1 renal -4.42% | A498 renal 6.24% | CCRF-CEM leukemia -19.6% | MOLT-4 leukemia -12.3%

C/C(=N/O)c1ccc(NC(=O)CSc2nnc(-c3ccc4nc(-c5ccc(Cl)cc5)[nH]c4c3)o2)cc1
inactive: SK-MEL-2 melanoma 65.1% | EKVX NSCLC 99.8% | SN12C renal 28.8% | UO-31 renal 87.7% | TK-10 renal 121% | ACHN renal 77.3% | CAKI-1 renal 97% | A498 renal 158% | CCRF-CEM leukemia 32.5% | MOLT-4 leukemia 19.6%

Cc1cc(C(NC(=O)CCCCCNc2cccc3c2C(=O)N(C2CCC(=O)CC2=O)C3=O)c2cccc(N(C)C)c2)c(O)c2ncccc12 (stereo not given)
active: SK-MEL-2 melanoma -1.61% | EKVX NSCLC 7.79% | UO-31 renal 8.84% | CCRF-CEM leukemia -19.4% | MOLT-4 leukemia -0.125%
inactive: SN12C renal 10.2% | TK-10 renal 42.4% | ACHN renal 14.7% | CAKI-1 renal 19.4% | A498 renal 26.9%

CC(=O)C[n+]1cccc2c3ccccc3ccc21
inactive: SK-MEL-2 melanoma 106% | EKVX NSCLC 56.6% | SN12C renal 80.1% | UO-31 renal 83% | TK-10 renal 101% | ACHN renal 92.1% | CAKI-1 renal 94.1% | A498 renal 110% | CCRF-CEM leukemia 65.5% | MOLT-4 leukemia 53.9%

Nc1nc2cc(-c3ccc4ncnc(NCc5ccccc5)c4c3)ccc2o1
active: EKVX NSCLC 0.598% | SN12C renal -33.7% | UO-31 renal -73.4% | TK-10 renal -28.5% | ACHN renal -62.4% | CAKI-1 renal -24.9% | MOLT-4 leukemia -20.1%
inactive: SK-MEL-2 melanoma 42.2% | A498 renal 41.6% | CCRF-CEM leukemia 29.6%

CC1=C(C(=O)Nc2ccccc2)C(c2cccc(Cl)c2Cl)n2c(nc3ccccc32)N1 (stereo not given)
active: MOLT-4 leukemia 7.7%
inactive: SK-MEL-2 melanoma 75.2% | EKVX NSCLC 46.3% | SN12C renal 53.4% | UO-31 renal 33.7% | TK-10 renal 57.8% | ACHN renal 42.5% | CAKI-1 renal 36.4% | A498 renal 35% | CCRF-CEM leukemia 29.8%

CCCCN1C(=O)/C(=C\C(=O)c2cc3ccccc3oc2=O)c2ccccc21
active: ACHN renal 0.901% | MOLT-4 leukemia 3.77%
inactive: SK-MEL-2 melanoma 79.8% | EKVX NSCLC 84.5% | SN12C renal 56.2% | UO-31 renal 32.1% | TK-10 renal 57.7% | CAKI-1 renal 70.8% | A498 renal 161% | CCRF-CEM leukemia 25.5%

Cc1ccc2nc(NC(=O)Nc3cccc(Cl)c3)sc2c1
inactive: SK-MEL-2 melanoma 114% | EKVX NSCLC 87.7% | SN12C renal 103% | UO-31 renal 82% | TK-10 renal 114% | ACHN renal 105% | CAKI-1 renal 90.7% | A498 renal 144% | CCRF-CEM leukemia 89.6% | MOLT-4 leukemia 82.9%

CCOc1ccccc1[C@H]1C(C(=O)c2ccc(Cl)cc2)C2(N[C@@H]1c1ccccc1)C(=O)Nc1ccc(Br)cc12 (stereo not given in full)
active: SK-MEL-2 melanoma -66.8% | EKVX NSCLC 3.88% | SN12C renal -86.6% | UO-31 renal 5.4% | ACHN renal 1.27% | CAKI-1 renal 7.21% | A498 renal -22.5% | CCRF-CEM leukemia 4.88% | MOLT-4 leukemia -23.2%
inactive: TK-10 renal 27%

COc1ccc(Nc2nnc(-c3c[nH]c4ccccc34)o2)cc1
inactive: SK-MEL-2 melanoma 92% | EKVX NSCLC 68% | SN12C renal 58.6% | UO-31 renal 62.6% | TK-10 renal 135% | ACHN renal 89.6% | CAKI-1 renal 72.9% | A498 renal 130% | MOLT-4 leukemia 40.3%
active: CCRF-CEM leukemia 7.79%

O=C(Cn1c(/C=C/c2ccc([N+](=O)[O-])cc2)nc2ccccc2c1=O)Nc1ccccc1
inactive: SK-MEL-2 melanoma 74.7% | EKVX NSCLC 79.9% | SN12C renal 61.6% | UO-31 renal 90.4% | TK-10 renal 95.3% | ACHN renal 47.8% | CAKI-1 renal 57.3% | A498 renal 143% | CCRF-CEM leukemia 101% | MOLT-4 leukemia 107%

COc1c2c(cc3c1C(CCc1ccccc1)N(C)CC3)OCO2 (stereo not given)
active: SK-MEL-2 melanoma -18.1% | SN12C renal 8.61% | A498 renal -15.4% | MOLT-4 leukemia 8.71%
inactive: EKVX NSCLC 16.1% | UO-31 renal 14.3% | TK-10 renal 33.5% | ACHN renal 14.9% | CAKI-1 renal 14.5% | CCRF-CEM leukemia 14.2%
